In PubChem BioAssay (NCATS):
“And” between values parts separate entries of the source, which are not always exact repeats. Equal entries are not always repeated. Inconclusive results are not listed. Entries that show only a call come without a potency. The source made the active and inactive calls. The call rests on the fitted dose curve; in most records, active means well fitted cell-killing curve with a large enough effect; inconclusive means small, poorly fitted or top-dose-only effect, or effect the other way; inactive means flat fitted curve, though single readings scatter.

tested on: Tov-21-G; assay: Primary qHTS to identify gynecologic anti-cancer compounds using libraries of approved drugs and bioactive compounds (AID 1345084); conditions: Gynecologic cancer cell panel viability, ATPlite luminescence, 48 h; series mostly up to 57.5 µM; further: nearly all actives have a fitted effect of over 55% in size
Outline: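 Five-point cytotoxicity, 48 h drug exposure at 37 C, 5% CO2, on cells seeded 16 h beforehand. ATP content read by ATPlite luminescence.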
Potency means the concentration at half of the fitted maximal effect.

Structure (SMILES)	Potency
C[n+]1c2cc(N)ccc2cc2ccc(N)cc21 (tested in a mixture with another compound)	28.2 µM (active)
COc1cc2c(cc1OC)C(=O)C(CC1CCN(Cc3ccccc3)CC1)C2 (configuration not stated)	inactive
CCCCCCC[N+](CC)(CC)CCCCc1ccc(Cl)cc1	20 µM (active)
CCCCC(CC)CN=C(N)NC(N)=NCCCCCCN=C(N)NC(N)=NCC(CC)CCCC (configuration not stated)	17.8 µM (active)
CC(=O)Oc1ccc2c(c1)CC[C@@H]1[C@@H]2CC[C@]2(C)[C@@H](O)CC[C@@H]12	inactive
Cc1ccc(O)c2ncccc12	inactive
CC(C)n1nc(-c2cc3cc(O)ccc3[nH]2)c2c(N)ncnc21	11.2 µM (active) and 4.47 µM (active)
c1ccc(OCc2ccc(CCCN3CCOCC3)cc2)cc1	inactive
Oc1ccc(O)cc1	inactive
NC(=NCCCCCCN=C(N)/N=C(\N)Nc1ccc(Cl)cc1)/N=C(\N)Nc1ccc(Cl)cc1	inactive
O=c1c(-c2ccccc2)c1-c1ccccc1	inactive
COc1c(C)c2c(c(O)c1C/C=C(\C)CCC(=O)O)C(=O)OC2	1 µM (active)
